In PubChem BioAssay AID2012 (Sanford-Burnham Center for Chemical Genomics, 2009) one finds inhibition data, which are given here for 93 compounds.

Structures are written as SMILES. About 2,700 (0.93%) of roughly 290,000 compounds were called active. No rule for the calls is given here. Many of the other results were omitted from the sample, so actives are more common in it than they were.

This test has as its target Eukaryotic translation initiation factor 4H (Homo sapiens) (UniProt Q15056). The test is described as follows: human eIF4H binding inhibitors, primary screen, translation initiation inhibitor project, biochemical, uHTS, fluorescence polarization (AID 2012).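 Also: calls also rest on retests at 20 µM and on dose response follow-up.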 As to conditions: eIF4H fluorescence polarization binding assay, stronger effect = higher value. On the technique in general: Polarisation of emitted light reports the rotation of a fluorescent probe.

As a reminder, the inhibition is the drop in the measured response relative to a control, in per cent. `NC(=O)CN1CCCC1c1ccc2c(c1)OCCO2` (stereo not drawn): the inhibition (at 35 µM) is 4.2% (inactive).
`Cc1nc(NC(=O)c2ccc3c(c2)OCCO3)ccc1Br`: where the note is “at 35 µM”, the inhibition was -4.6% (inactive).
On the same count and under the same terms, then `CCOC(=O)CNC(=O)CSc1nc2cccnc2n1CC`, with 5.8% (inactive); and `CC(/C=N/NC(=O)c1ccncc1)=C\c1ccco1`, with 25.2% (inactive); and `O=C(Nc1ncc([N+](=O)[O-])s1)C1COc2ccccc2O1` (stereo not drawn), with -6.7% (inactive).
`COCC(C)n1c(C)cc(C(=O)COc2ccc(C)nc2[N+](=O)[O-])c1C` (stereo not drawn): the inhibition reads like this: (at 35 µM) 70.1% (active); (confirmation average, at 20 µM) 70.5%.
On to `CC(C)CC(O)C1CCN(C(=O)CCc2nnc(-c3ccc4c(c3)OCO4)o2)CC1` (stereo not drawn), for which the inhibition (at 35 µM) was 11.1% (inactive).
Take `Cc1cccnc1CC(C)NC(=O)c1cc(COc2cncc(Cl)c2)on1` (stereo not drawn): for the setting “at 35 µM”, the inhibition was -1% (inactive).
For `Cc1ccc(Cl)c(OCC(=O)N2CCc3ccccc3C2)c1`, the inhibition (at 35 µM) is -9.4% (inactive).
Still for that read-out and setting: then `Cc1cc(C)c2c(-c3ccc(F)cc3)c(C#N)c(=O)n(C)c2n1`, with -1.8% (inactive).
Regarding `COc1ccc(OC)c(Nc2nc(-c3ccc(O)c(O)c3)cs2)c1`, the inhibition (at 35 µM) was 65.5% (active).
The same measure, in the same setting: under `Cc1ccc(NC(=O)C(CC(=O)O)C2CCCO2)c(C)c1` (stereo not drawn) stands -7% (inactive).
On the same count and under the same terms, then `Cc1cccc(NC(=O)c2sc3nc(N4CCOCC4)c4c(c3c2N)CCCC4)c1`, with -4.2% (inactive); and `O=C(O)c1cc(S(=O)(=O)NC2CCCc3ccccc32)ccc1O` (stereo not drawn), with -2.4% (inactive); and `Cc1ccc(NC(=O)CCN2C(=O)c3ccccc3C2=O)cc1C`, with -6.5% (inactive).
Still for that read-out and setting: under `C/C(=C\c1ccco1)C1Nc2cccc3cccc(c23)N1` stands 107% (active); under `COc1cccc(NC(=S)NCc2ccco2)c1`, 22.2% (inactive).
As for `O=C(Nc1ccc(Cl)c(Cl)c1)c1ccccc1NC(=O)C1CC=CCC1C(=O)O` (stereo not drawn), where the note is “at 35 µM”, the inhibition was -5.2% (inactive).
In the case of `Cc1ccc2c(c1)N(CC(=O)N1CCC(C)CC1)C(=O)c1cccnc1O2`, where the note is “at 35 µM”, the inhibition was -17.4% (inactive).
With `O=C(COC(=O)c1cccs1)NCc1cccs1`, the inhibition (at 35 µM) is -7.5% (inactive).
Same read-out and setting: under `CCN(CC)C(=O)C(=O)Nc1cccc(Br)c1` stands -3% (inactive); under `N#CC1=C(N)N(c2ccc(F)cc2)C(=O)C1`, 50% (active).
Regarding `CC1CCCCN1CCCNc1ccc(C(CC(N)=O)NC(=O)c2ccccc2)cc1[N+](=O)[O-]` (stereo not drawn), the inhibition (at 35 µM) is -8.3% (inactive).
Same read-out and setting: under `O=C(NCc1cccnc1)c1ccccc1NC(=O)c1c(F)cccc1F` stands -10.7% (inactive); under `O=C(Nc1ncc2c(n1)-c1ccccc1OC2)c1ccc(Cl)cc1`, -10.3% (inactive).
The same measure, in the same setting: under `O=C(CCc1nnc2ccc(NCc3ccccc3Cl)nn12)NCC1CCN(C2CCCC2)C1` (stereo not drawn) stands 13.5% (inactive); under `Cc1ccc(NC(=O)Nc2cccnc2)cc1`, 2.1% (inactive).
Still for that read-out and setting: then `CCc1nc(N2CCN(C(C)=O)CC2)c2c3c(sc2n1)CCCC3`, with -5.1% (inactive).
As to `CS(=O)(=O)Nc1ccccc1N=C(c1ccccc1)c1ccccc1`, the inhibition (at 35 µM) was 1.1% (inactive).
Still for that read-out and setting: then `CCOc1c(OC)cccc1C(=O)NCC1(c2ccccc2)CCCC1`, with -6% (inactive).
On the same count and under the same terms, under `Cc1cc(F)ccc1S(=O)(=O)N1CCCOC1CNC(=O)C(=O)NCCC1=CCCCC1` (stereo not drawn) stands -0.8% (inactive); under `COc1ccc(-c2csc(NC3OC(=O)c4ccccc43)n2)cc1` (stereo not drawn), 2.1% (inactive).
Still for that read-out and setting: then `CS(=O)(=O)c1ccc2c(c1)SC1=NC(=O)/C(=C/c3ccco3)C(=N)N12`, with 93.9% (active); and `CC(C(=O)Nc1ccc(O)c(C(=O)O)c1)N1C(=O)/C(=C/c2cccs2)SC1=S` (stereo not drawn), with -4.3% (inactive).
For `O=C(N/N=C\C1CC=CCC1)c1ccc(Br)o1` (stereo not drawn), under “at 35 µM”, the inhibition is -1.2% (inactive).
Regarding `CC1CN(C(=O)c2ccccc2NS(=O)(=O)c2cccc([N+](=O)[O-])c2)CC(C)O1` (stereo not drawn), the inhibition reads like this: (at 35 µM) -0.3% (active); (confirmation average, at 20 µM) 95.9%.
As for `O=C(OCc1cc2ccccc2[nH]c1=O)c1cccnc1`, the inhibition (at 35 µM) is -7.3% (inactive).
As to `COc1ccc(-c2nnc3n2CCCCC3)cc1`, under “at 35 µM”, the inhibition was -12.1% (inactive).
Turning to `COc1ccc(C(=O)C2CCCN(C(=O)c3ccc(OC)o3)C2)c(C)c1` (stereo not drawn), the inhibition (at 35 µM) is -2.6% (inactive).
Same read-out and setting: under `O=C(CN1CCCC1)N1CCN(c2ccccc2)CC1` stands -11.2% (inactive); under `Cc1ccc(C(=O)O)cc1-c1ccc(/C=C2\SC(=O)N(CC(=O)Nc3ccc4c(c3)OCO4)C2=O)o1`, 59.7% (active).
Same read-out and setting: under `C/C(=N\Nc1ncc(Cl)cc1Cl)c1ccc(S(=O)(=O)NCc2ccco2)cc1` stands -4.5% (inactive); under `CC(=O)Oc1ccc(-c2cccc(C(=O)N3CCCCC3)c2)cc1`, 5.5% (inactive); under `O=C(CCc1ccccc1)NNC(=O)COc1ccc(Cl)cc1`, 0.4% (inactive).
On the same count and under the same terms, under `C=CCOc1cccc(C2C(C(=O)c3ccc(C)o3)=C(O)C(=O)N2CCCn2ccnc2)c1` (stereo not drawn) stands -4.1% (inactive); under `CCOC(=O)c1c(S(=O)(=O)NCC(=O)Nc2ccc(C)cc2)c(C)n(C)c1C`, -0.1% (inactive); under `C/C(=N\NC(=O)COc1ccc(C)cc1[N+](=O)[O-])c1ccc2c(c1)OCCO2`, -2.1% (inactive).
As for `COc1ccc(C(C)=O)cc1CSc1nc2nc(C)cc(C)n2n1`, the inhibition (at 35 µM) is 1.9% (inactive).
Still for that read-out and setting: under `O=C(NCc1ccccn1)c1ccc2nc(-c3ccco3)c(-c3ccco3)nc2c1` stands 97% (active); under `Cc1ccc(NC(=O)C2CCN(S(=O)(=O)c3ccc4c(c3)NC(=O)CO4)CC2)cc1C`, -7.3% (inactive).
With `O=C(N/N=C/c1ccccc1O)C1CCCC1`, the inhibition (at 35 µM) is -4.4% (inactive).
On the same count and under the same terms, under `COc1ccc(CNS(=O)(=O)c2ccc(-c3cnc(C4CC4)o3)cc2)cc1` stands -9.2% (inactive); under `Cc1cc(NC(=O)CCC(=O)N(CC(=O)NC2CCCC2)c2ccc(F)cc2)no1`, -1.3% (inactive).
Turning to `COc1cccc(C(=O)Nc2nnc(S(=O)(=O)N3CCOCC3)s2)c1`, the inhibition (at 35 µM) was -15.7% (inactive).
In the case of `Cc1c(CCC(=O)O)c(=O)oc2cc3occ(-c4ccccc4)c3cc12`, the inhibition (at 35 µM) is 14.4% (inactive).
Same read-out and setting: then `CCc1ccccc1S(=O)(=O)Cc1ccc(C(=O)NCCc2ccccc2)o1`, with -13% (inactive).
Turning to `O=C(CCS(=O)(=O)c1ccc(Br)cc1)NCCc1ccc(Cl)cc1`, the inhibition was 86.1% (active) (at 35 µM) and 67.7% (confirmation average, at 20 µM).
Consider `CCSc1nnc(NC(=O)c2ccc(C)cc2)s1`, for which the inhibition (at 35 µM) was -9.1% (inactive).
Regarding `O=C(COC(=O)C12CC3CC(CC(C3)C1)C2)NCc1ccco1`, the inhibition (at 35 µM) is 50.9% (active) and the inhibition (confirmation average, at 20 µM) was 92.2%.
Regarding `Cc1ccccc1NC(=O)CN1C(=O)N/C(=C\c2cccn2-c2cccc(C(=O)O)c2)C1=O`, the inhibition (at 35 µM) was 89.1% (active) and the inhibition (confirmation average, at 20 µM) stood at 86.1%.
Regarding `CCOC(=O)CSc1nc(N2CCOCC2)c2c(c1C#N)CC(C(C)C)OC2` (stereo not drawn), the inhibition (at 35 µM) was -6.3% (inactive).
As for `O=S1(=O)CCN(Cc2ccccc2Cl)CC1`, the inhibition reads like this: (at 35 µM) 56.9% (active); (confirmation average, at 20 µM) 81.5%.
Regarding `COc1ccc(-c2csc(Cc3nc(O)cs3)n2)cc1`, the inhibition (at 35 µM) was 20.3% (active) and the inhibition (confirmation average, at 20 µM) amounted to 82.6%.
Take `Cc1cc(CNC(=O)C2CCC(=O)N(CCc3ccc(Cl)cc3)C2)no1` (stereo not drawn): the inhibition (at 35 µM) is -0.4% (inactive).
On the same count and under the same terms, then `COc1ccc(CCn2c(-c3ccco3)nc3nc4ccccc4nc32)cc1OC`, with 3.6% (inactive).
On to `O=C(NC(=S)Nc1ncccn1)c1ccccc1Br`, for which, under “at 35 µM”, the inhibition was -2% (inactive).
On the same count and under the same terms, then `Cc1cc(=O)oc(C)c1C(=O)NCCN(C)Cc1ccccc1`, with 6.6% (inactive).
Turning to `COc1ccc(OC)c(-n2c(-c3ccn[nH]3)n[nH]c2=S)c1`, the inhibition (at 35 µM) was -6% (inactive).
Still for that read-out and setting: under `CCC(NC(=O)C1CCCC1)c1ccc(C)cc1` (stereo not drawn) stands -4.3% (inactive); under `COc1ccc(-c2csc(Nc3ccc(O)cc3)n2)cc1`, 9.7% (inactive).
On the same count and under the same terms, under `O=[N+]([O-])c1ccccc1/C=C/CN1CCCC(CO)C1` (stereo not drawn) stands -4.3% (inactive); under `COC(OC)c1ccnc(SCc2ccccc2Cl)n1`, 2% (inactive).
With `CN1/C(=C\C=C2\N=C(c3ccc(F)cc3)OC2=O)C(C)(C)c2ccccc21`, the inhibition is, setting by setting: (at 35 µM) 128% (active); (confirmation average, at 20 µM) 97%.
For `Cn1c(=O)[nH]c(=O)c2c1nc(N1CCN(C(c3ccccc3)c3ccccc3)CC1)n2CCO`, the inhibition (at 35 µM) was 0.3% (inactive).
Consider `CC(=O)c1cnc(SCC(=O)O)nc1C`, for which the inhibition was -2.4% (active) (at 35 µM) and 82.3% (confirmation average, at 20 µM).
`COc1ccccc1C(=O)N/C(=C/c1ccco1)C(=O)Nc1ccc(C(=O)O)cc1`: the inhibition is, setting by setting: (at 35 µM) 59.8% (active); (confirmation average, at 20 µM) 65.3%.
As to `Cc1ccc(-n2ncc3c2CC(C)(C)CC3NC(=O)Cc2c(C)noc2C)cc1` (stereo not drawn), the inhibition (at 35 µM) is 5.3% (inactive).
Same read-out and setting: then `CC1(OC(=O)CCc2ccccc2)C(=O)C=C2C=C(c3ccc(C#N)cc3)N(CCc3ccccn3)C=C2C1=O` (stereo not drawn), with 35.9% (inactive); and `c1coc(-c2nc3nc4ccccc4n3nc2-c2ccco2)c1`, with 73.4% (active).
Still for that read-out and setting: then `CCN(CC(=O)NCc1cccs1)C(=O)c1ccccc1F`, with -2.7% (inactive).
Same read-out and setting: then `COc1cccc(OC)c1C(=O)Nc1c(C(=O)N2CCN(c3ccccn3)CC2)oc2ccccc12`, with -10.2% (inactive); and `Cc1cc(NC(=O)[C@H](C)NC(=O)c2ccco2)ccc1Br`, with -0.5% (inactive); and `COc1ccc(NC(=O)C2=CC(c3ccc(OC)c(OC)c3)=NS(=O)(=O)N2C)cc1`, with 1.5% (inactive).
On to `CC[C@]1(c2ccccc2OC)C(=O)N(C(=O)OC)N1C(=O)OC`, for which the inhibition (at 35 µM) was 2.4% (inactive).
On the same count and under the same terms, under `CCOc1ccc(NC(=O)CC(Cc2ccc(Cl)cc2)C(=O)O)cc1` (stereo not drawn) stands -6.5% (inactive); under `Cc1ccc(O)c(NC(=O)c2cc(-c3ccco3)on2)c1`, -14.1% (inactive).
On the same count and under the same terms, under `CCc1c(-c2ccccc2)nc(N)c(C#N)c1-c1cccs1` stands -8.4% (inactive); under `COc1ccc(NS(=O)(=O)c2ccc(N3CCN(CCO)CC3)c([N+](=O)[O-])c2)cc1`, -9.3% (inactive).
The same measure, in the same setting: under `CCN(CC)c1ccc(/C=N/NC(=O)c2cnccn2)c(O)c1` stands 1.5% (inactive).
In the case of `C=CCNc1nnc(C)c2ccccc12`, the inhibition (at 35 µM) is -4.9% (inactive).
The same measure, in the same setting: then `Cc1nc2c(c(=O)n1Cc1ccco1)c1nc3ccccc3nc1n2Cc1ccccc1`, with 68.6% (active); and `Nc1ncc(CN2CCCC(C(=O)Nc3ccc(-c4ccco4)cc3)C2)cn1` (stereo not drawn), with -17.3% (inactive).
As for `CN(CCC1CCOCC1)C(=O)CC1C(=O)NCCN1Cc1cccc(F)c1` (stereo not drawn), the inhibition (at 35 µM) is -3.2% (inactive).
